# Compounds with a hit are over-represented: about 4% of the library has one in this group of screens.
# HIF-2a inh: blocks HIF-2a reporter activity; 786-0 RCC cells HIF-2a reporter, luciferase luminescence, overnight; 360,000 tested, 0.72% active; AID 624352; inhibition, % at 18.8 µM;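 active = inhibition of the luminescence signal of 40% or more relative to plate controls, in a single-dose primary screen at 18.75 µM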
# TWEAK Fn14 block: inhibitors of TWEAK-Fn14 interaction signaling. TWEAK-stimulated Fn14 reporter cells, luciferase luminescence, 8 h. inhibition, % at 10 µM. 360,000 tested, 2% active. AID 1159606; in the data active = inhibition above about 50%
# TROY signal inh: inhibitors of TROY-dependent NF-kB signaling; Q293 LMP1-TROYcd NF-kB luciferase reporter, 4 h; AID 1347056; inhibition, % at 10 µM; 360,000 tested, 0.98% active;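 active = compounds whose plate-normalised and pattern-corrected inhibition of the luciferase reporter signal at the single screening dose is 50% or more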
# Peg3 promoter: inhibitors of Peg3 promoter. HeLa PEG-Prom luciferase reporter, luminescence, overnight. inhibition, % at 20 µM. 360,000 tested, 1.7% active;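 active = inhibition of at least 50% at 20 µM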
# KKLEB cytotox: counter-screen for CF NF-kB inhibitors: cytotoxicity; activity change (cytotoxicity), % at 5 µM; AID 602141; 360,000 tested, 0.36% active; KKLEB CF airway cells viability, ATPlite luminescence, overnight; active compounds read low; cells stimulated with P. aeruginosa culture filtrate;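 active = corrected activity change at or below -50% at 5 µM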
# CF NFkB inh: blocks PAF-induced NF-kB reporter in cystic fibrosis cells; 360,000 tested, 0.86% active; AID 588850; KKLEB NF-kB-GFP reporter, GFP fluorescence overnight; inhibition, % at 5 µM;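 active = at least 50% inhibition at 5 µM, scaled per plate between neutral and stimulator controls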;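 also: PAF is a Pseudomonas aeruginosa culture filtrate used as stimulus; plate controls were PAF-stimulated DMSO wells for no effect and unstimulated DMSO wells for full effect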
# * hit, by the source's call; . = no result shown.
SMILES,HIF-2a inh,TWEAK Fn14 block,TROY signal inh,Peg3 promoter,KKLEB cytotox,CF NFkB inh
O=C(c1n[nH]c(=O)c2ccccc12)N1CCOCC1,6.6,56.6*,.,-0.2,0.4,-9.1
O=S(=O)(Cc1ccc(Cl)cc1)c1ncc(CO)n1Cc1ccccc1,17.0,4.4,2.6,3.2,4.0,-6.4
NS(=O)(=O)c1ccc(Sc2ccccn2)c([N+](=O)[O-])c1,11.2,13.2,4.0,10.8,9.6,16.8
Cc1ccc(NC(=O)COc2ccccc2CNC(C)(C)CC(C)(C)C)cc1,-34.8,-33.8,-38.0,74.5*,-17.9,30.5
COc1ccc(CNCCS(=O)(=O)NCc2ccc(OC)cc2)cc1,15.9,9.4,-3.0,-4.7,18.6,-27.3
Cc1cc(N2CCN(C)CC2)nc2ccc(NC(=S)NCCC(C)C)cc12,-47.2,25.3,53.9*,-11.0,-4.9,16.4
CCOC(=O)/C=c1\s/c(=C\c2ccccc2C)c(=O)n1CC(=O)NCc1ccc2c(c1)OCO2,-6.6,-1.1,14.0,13.7,-58.4*,37.5
CC1=CC2=NC(=O)/C(=C\c3ccc(-c4cccc(Cl)c4)o3)C(=N)N2O1,11.7,3.9,16.5,56.6*,-10.2,3.9
O=c1cc(-c2ccccc2)oc2ccc(Br)cc12,-307.2,-18.9,-38.6,-277.5,-7.9,-22.1
O=C(CSc1nnc(SCc2ccccc2Cl)s1)N/N=C/c1c[nH]c2ccccc12,-134.2,64.2*,23.4,-71.5,-2.9,18.0
NC(=O)CSc1nc2c(c(=O)n1-c1ccccc1)C1(CCCCC1)Cc1ccccc1-2,8.0,36.5,44.1,15.3,-15.5,5.6
Cc1ccc(OCCn2c(C)c(/C=N/n3cnnc3)c3ccccc32)cc1,18.4,1.8,35.4,20.5,-5.6,-2.6
NC(Cc1ccc(Cl)cc1)c1csc(Nc2nccc(C(F)(F)F)n2)n1 (configuration not stated),9.6,-20.6,-9.5,82.7*,-23.0,-3.9
CCOC(=O)c1csc(NC(=O)CN2CCN(C)CC2)n1,6.0,7.3,-5.0,4.8,-0.2,8.3
CC(Oc1ccc2c3c(c(=O)oc2c1)CCCC3)C(=O)NCc1ccccn1 (configuration not stated),-4.0,-1.6,-2.8,8.7,-3.4,3.3
COc1ccc(OC)c(S(=O)(=O)Oc2ccc(N)c3ccccc23)c1,12.9,86.6*,29.6,-31.6,-2.6,-17.4
Nc1nc(CSCc2ccccc2)nc(N2CCOCC2)n1,-119.2,61.1*,.,-139.9,-0.8,-1.4
CCc1nnc(NC(=O)CSc2ncnc3c2oc2ccccc23)s1,13.4,1.9,-5.8,44.2,-11.4,16.9
C[C@@H]1CN([C@H](C)CO)C(=O)c2c(c3ccccc3n2C)-c2ccccc2CO[C@H]1CN(C)Cc1ccc(Oc2ccccc2)cc1,-34.0,18.4,-3.3,57.6*,-28.6,29.7
COc1ccc(C(c2c(NC(=O)c3ccco3)sc(C)c2C)N2CCOCC2)cc1 (configuration not stated),9.0,82.6*,51.5*,29.3,-4.1,25.3
CC[C@H](C)[C@@H]1NC(=O)[C@@H](CC(C)C)NC(=O)[C@H](C(C)C)NC(=O)[C@H]2CSSC[C@H](NC1=O)C(=O)N2,95.7*,106.7*,86.3*,97.9*,-106.0*,82.5*
COc1ccc2cnn(-c3ccccc3)c(=O)c2c1OC,-64.7,-3.0,-2.8,-46.2,0.0,-18.9
NC(=O)CC(NC(=O)Cc1ccc(Br)cc1)c1ccc(N2CCC(Cc3ccccc3)CC2)c([N+](=O)[O-])c1 (configuration not stated),11.9,-50.5,-2.2,51.4*,-41.9,30.6
FC(F)Oc1ccc(C2=Nn3c(nnc3-c3ccccc3Cl)SC2)cc1OCC1CC1,5.3,-28.9,-5.7,13.6,-17.0,18.1
Cc1ccc(N=Cc2ccccc2O)cc1Cl,-3.9,59.2*,7.1,6.2,8.0,-11.3
SMILES,HIF-2a inh,TWEAK Fn14 block,TROY signal inh,Peg3 promoter,KKLEB cytotox,CF NFkB inh
Oc1ccc(C[C@@H]2CNCCN2CCCCC2CCCCC2)cc1,3.8,-5.5,-8.2,94.1*,5.4,-0.8
COc1cc2c(cc1OC)C(C(=O)Nc1ccccc1N1CCN(C)CC1)C1c3ccccc3CCN1C2=O (configuration not stated),14.2,-6.1,6.8,-5.5,11.5,5.2
N/C(=N\OC(=O)/C=C/c1ccccc1Cl)c1cccnc1,-343.1,-3.1,-67.1,-342.5,-8.8,-2.3
CC1(C)N=C(N)N=C(N)N1c1ccc(OCCCOc2ccccc2)c(Cl)c1,33.6,86.6*,5.7,26.1,-7.2,8.6
CN(C)S(=O)(=O)N1CCC(Oc2cccc(C(=O)NC3CCCCC3)c2)CC1,-23.0,22.5,8.2,7.5,-11.4,0.7
CC(=O)Oc1ccc(/C=N/NS(=O)(=O)c2ccc(C)cc2)c(OC(C)=O)c1,13.7,10.0,15.0,-5.5,2.8,-0.2
O=C(c1ccccc1)c1cnc(-c2ccc(Cl)cc2)s1,-188.8,61.7*,14.7,-175.0,-1.4,2.5
O=C(c1ccc(F)cc1)N1CCN(C2=NS(=O)(=O)c3ccccc32)CC1,16.5,11.5,7.2,9.2,2.8,-5.6
CC1(C)CC(=O)C(C=NCCCO)=C(O)C1,-11.8,81.4*,-3.4,7.6,-16.6,14.9
O=C(Nc1ccc2c(c1)OCO2)c1cc(C2CCCCN2C(=O)CCc2ccccc2)on1 (configuration not stated),-4.9,9.3,-13.5,-0.9,0.3,-8.7
O=C(C(=Cc1ccc(F)cc1)c1ccccc1)c1ccc(O)cc1,-18.0,2.6,23.1,18.0,-0.7,-19.2
Nc1nc(N)nc(-c2ccc(Oc3ccccc3)cc2)n1,-113.8,-43.3,-10.3,-58.9,-12.2,11.2
CCOC(=O)C1CCN(C(=O)C2(NC(=O)Nc3ccc(F)cc3F)CCCCC2)CC1,11.7,0.8,-0.7,15.7,6.7,1.1
COC(=O)c1cc(C)nc(Nc2nc(C(N)Cc3ccc(Cl)cc3)cs2)n1 (configuration not stated),4.1,-4.9,-6.0,-15.0,-36.6,40.4
COC(=O)c1ccc(CCc2cc(O)c(Br)cc2O)cc1,23.9,91.8*,-3.5,-17.9,-1.6,3.9
Cc1ccc(C)c(NC(=S)NC(NC(=O)/C=C/c2ccccc2)C(Cl)(Cl)Cl)c1 (configuration not stated),16.0,54.9*,29.9,39.1,-4.3,-8.7
O=C(Nc1ccc([N+](=O)[O-])cc1)C1CC1(c1ccccc1)c1ccccc1 (configuration not stated),14.6,32.5,69.9*,-16.0,-7.4,3.8
COc1ccc(C(=O)NCCn2cc(SCC(=O)Nc3nnc(C)s3)c3ccccc32)cc1,-59.1,66.9*,62.2*,-23.4,-0.4,7.8
CCc1cccc(C)c1NC(=S)NCCc1c(C)[nH]c2ccc(C)cc12,16.0,-7.9,-4.2,51.4*,8.4,-13.4
COc1cccc(/C=N/NC(=O)CSc2nnc(C)n2-c2ccccc2)c1O,1.5,-16.9,-41.6,33.1,2.4,6.2
